Screening data: PubChem BioAssay, National Center for Advancing Translational Sciences (NCATS)
Gal4-VP16 FLuc – VP16 counterscreen qHTS for inhibitors of ROR gamma transcriptional activity | Drosophila S2 Gal4-VP16 UAS-luciferase, luminescence, 20 h | Potency, µM (top dose mostly 53.6 µM), for inactives: at the top dose activity, negative = inhibition, usual class: inhibitors | hit rate 3.5% among 310,000 | AID 2546, 2010;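 further: Gal4-VP16 expression switched on by copper sulfate through the metallothionein promoter; nearly all actives have a fitted effect of over 50% in size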
RORg inh – qHTS for inhibitors of ROR gamma transcriptional activity; Drosophila S2 Gal4-RORgamma UAS-luciferase reporter, 20 h; Nuclear receptor ROR-gamma (Mus musculus), P51450; AID 2551, 2010; hit rate 5.4% among 310,000; Potency, µM (titrated, usually from 53.6 µM), inactives show at the highest dose activity change, negative = inhibition, hits mostly inhibitors; further: nearly all actives have a fitted effect of over 60% in size
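ROR gamma transcriptional activity was tracked as Gal4-UAS luciferase output in stably transfected Drosophila Schneider cells, with compound added 1 hr before 700 uM copper sulfate induction and a 20 hr ambient-temperature incubation.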
Sfp inh – qHTS Assay for Inhibitors of Bacillus subtilis Sfp phosphopantetheinyl transferase (PPTase) | hit rate 3.5% among 310,000 | Biochemical Sfp PPTase activity, qHTS | Potency, µM, for the others: largest response in the series, negative = inhibition, hits mostly inhibitors | AID 1490, 2009 | 4'-phosphopantetheinyl transferase ffp (Bacillus subtilis), Q9F4F7;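 further: the enzyme is Sfp with the accession as filed and its product quenches rhodamine fluorescence; 0% = enzyme reaction without inhibitor and -100% = no enzyme wells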
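Sfp 15 nM + cpd, 15 min RT; start w/ rhodamine-CoA 5 uM, BHQ-2-YbbR 12.5 uM (final); 50 mM Hepes pH 7.6, 10 mM MgCl2, 0.01% NP-40, 0.01% BSA; read 525/598 nm at 0 and 30 min.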
ALDH1A1 inh – qHTS Assay for Inhibitors of Aldehyde Dehydrogenase 1 (ALDH1A1) | Aldehyde dehydrogenase 1A1 (Homo sapiens), P00352 | Purified ALDH1A1, NADH fluorescence, propionaldehyde substrate | Potency, µM (highest dose often 75.3 µM), for inactives: top-dose activity, negative = inhibition, actives largely listed as inhibitors | hit rate 7.3% among 220,000; active means well fitted inhibition curve with a large enough effect, not every such curve was filed as active; inconclusive means small, poorly fitted or top-dose-only effect, or another doubt; inactive means no such curve, though single readings can be large or run the other way;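 further: plate controls were no enzyme wells and a reference inhibitor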
Target sequence (P00352 whole entry, looked up): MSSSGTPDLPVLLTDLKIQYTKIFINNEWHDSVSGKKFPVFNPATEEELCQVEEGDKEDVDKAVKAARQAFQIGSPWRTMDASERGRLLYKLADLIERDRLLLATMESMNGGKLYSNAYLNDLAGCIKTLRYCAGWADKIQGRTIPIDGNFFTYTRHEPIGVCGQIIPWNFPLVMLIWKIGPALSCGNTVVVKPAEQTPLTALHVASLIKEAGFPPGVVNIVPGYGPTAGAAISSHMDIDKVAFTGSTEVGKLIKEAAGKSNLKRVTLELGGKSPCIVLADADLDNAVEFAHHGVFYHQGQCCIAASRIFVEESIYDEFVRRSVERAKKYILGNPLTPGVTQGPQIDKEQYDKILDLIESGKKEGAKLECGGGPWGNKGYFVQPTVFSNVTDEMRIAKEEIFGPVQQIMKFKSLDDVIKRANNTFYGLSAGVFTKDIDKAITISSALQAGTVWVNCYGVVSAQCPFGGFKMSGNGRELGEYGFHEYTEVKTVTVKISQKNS
PLK1 PBD block – qHTS for Inhibitors of PLK1-PDB (polo-like kinase 1 - polo-box domain): Primary Screen | Plk1 PBD binding of FITC phosphopeptide, fluorescence polarization | hit rate 2.8% among 360,000 | Potency, µM, for the others: max response, negative = inhibition, hits mostly inhibitors | Serine/threonine-protein kinase PLK1 (Homo sapiens), P53350; further: series mostly up to about 57 µM; nearly all actives have a fitted effect of over 65% in size
Numbers without * were called inactive; ? = inconclusive; / = no result shown; [ ] = remark or other dose. Shown are actives, neighbours in structure and some others; about 12% of the full set was active somewhere. Unless noted, the call rests on the fitted dose curve; in most records, active means well fitted curve in the direction sought with a large enough effect; inconclusive means small, poorly fitted or top-dose-only effect, or another doubt; inactive means no such curve, though single readings can be large; an effect the other way counts as inactive or inconclusive. Unless noted, on the % scale 0 is the no-effect control and ±100 the full control effect; potency means the concentration at half of the fitted maximal effect.

SMILES | Gal4-VP16 FLuc | RORg inh | Sfp inh | ALDH1A1 inh | PLK1 PBD block
Cc1[nH]n2c(=O)c3c(nc2c1-c1ccccc1)CCCC3 | ? | 11µM* | 6% | 8% | -2%
COC(=O)CCC(=O)Nc1cc(S(=O)(=O)Nc2ccc(Cl)cc2)ccc1N1CCOCC1 | 6% | 43% | -16% | 20µM* | 15µM*
CC(C)CNC(=S)NC(=O)c1ccc([N+](=O)[O-])cc1 | 14µM* | 4.5µM* | 7% | ? | -13%
N=c1c(S(=O)(=O)c2ccccc2)cc2c(=O)n3ccccc3nc2n1C1CCCCC1 | / | / | / | / | 21µM*
CC(=O)c1c(C)[nH]c(C(=O)CSc2nc3ccc(C)cc3[nH]2)c1C | -16% | ? | -28% | 25µM* | -10%
CC(=O)NNC(=S)NC(=O)c1ccc(C)cc1 | -4% | 22% | 23% | ? | 3%
COc1ccc(N/N=C(/C)c2cnnc(-c3ccccc3)n2)cc1 | -3% | 4% | -23% | 9.5µM* | 12%
CC(Oc1cccc(Cl)c1)C(=O)Nc1ccc(S(=O)(=O)N(C)C2CCN(C)CC2)cc1 (centres undefined) | / | / | / | / | -7%
CC1CN(C(=S)Nc2ccccc2)C(C)CN1C=O (centres undefined) | / | / | / | / | 1%
CC1=C(Nc2ccc(C(=O)O)cc2)C(=O)c2ccccc2C1=O | ? | -24% | -1% | / | ?
CC(C)(C)c1nnc(NS(=O)(=O)c2ccc(F)cc2)s1 | / | / | / | / | 9.5µM*
CC1(C(=O)NS(=O)(=O)c2ccc(Br)cc2)CCN1C(=O)C1(c2ccccc2)CC1 (centres undefined) | / | / | / | / | 3%
CC(C)c1ccc(C(C)NC(=S)NC2CCCCC2)cc1 (centres undefined) | 2.8µM* | 1.4µM* | 17% | / | 0%
O=S1(=O)CCC(NS(=O)(=O)/C=C/c2ccccc2)C1 (centres undefined) | -6% | -40% | 24% | 6% | -7%
Cc1cc2nc(CCN(C(=S)NCC(C)C)C3CCCC3)[nH]c2cc1C | ? | 7.1µM* | 19% | -16% | -4%
COc1cccc(CNS(=O)(=O)c2c(C)[nH]c(C)c2C(=O)N2CCCCC2)c1 | -3% | -1% | 19% | / | 30µM*
COc1ccc(/C=C(\C#N)C(=O)OCC(=O)Nc2ccc(C(C)(C)C)cc2)cc1 | -1% | ? | 10% | 22µM* | 10%
NC(C(=O)O)c1ccc(P(=O)(O)O)cc1 (centres undefined) | / | / | 56µM* | 5% | /
CCOc1ccc(/C=C(\C#N)C(=O)Nc2ccccn2)cc1 | 1% | 2% | 20% | / | 0%
Cc1ccc(NC(=O)c2cccc(S(=O)(=O)Nc3c(C)n(C)n(-c4ccccc4)c3=O)c2)cc1C | / | / | / | / | 3%
C[C@@]1(O)C(O)[C@@H](CO)O[C@H]1n1cnc2c(NC3CCCC3)nc(Cl)nc21 (some centres undefined) | -17% | 32% | 12% | 10% | /
CCN(Cc1ccccc1)C1CCN(Cc2ccc(SC)cc2)CC1 | 5% | -12% | 32µM* | ? | 0%
COC(=O)[C@@]12C[C@@H](CC(=O)NCc3ccccc3)C(=O)N(Cc3ccccc3)C1=CCC(C)(C)C2 | / | / | / | / | -3%
Cc1ccc2[nH]c(O)c(N=Nc3nc4ccccc4s3)c2c1 | -2% | 2.8µM* | 2% | / | -16%
CSCC[C@H](NC(=O)[C@H](CC(C)C)NC(=O)CNC(=O)[C@@H]1CCCN1C(=O)[C@H](Cc1ccccc1)NC(=O)[C@H](Cc1ccccc1)NC(=O)[C@H](CC(=O)O)NC(=O)[C@H](Cc1cnc[nH]1)NC(=O)[C@H](CCSC)NC(=O)[C@@H](N)CC(=O)O)C(N)=O | -1% | 6% | 6% | / | /
SMILES | Gal4-VP16 FLuc | RORg inh | Sfp inh | ALDH1A1 inh | PLK1 PBD block
O=C(Nc1nnc(C(F)(F)F)s1)C1COc2ccccc2O1 (centres undefined) | -15% | 41% | 16% | 7% | -8%
COc1cccc(N2CC(C(=O)Nc3nnc(SCC(=O)c4ccccc4)s3)CC2=O)c1 (centres undefined) | -11% | 14% | 79µM* | -15% | -14%
CCC(=NCc1ccco1)c1c(C(F)(F)F)[nH]n(-c2nc3ccccc3s2)c1=O | -17% | ? | -4% | -8% | -10%
COc1ccc(COC(=O)N/N=C2/C[C@@H](O)[C@@H](O)[C@@H]3[C@@H]4C(=O)N(C5CCCCC5)C(=O)[C@H]4CC[C@@H]23)cc1 | -7%[10 µM] | 18%[10 µM] | -19% | -5%[13.5 µM] | /
O=c1c(-c2cc(F)cc(F)c2)nc2cnc(N3CCOCC3)nc2n1-c1ccccc1 | 4% | -5% | 0% | ? | /
CCc1nnc(NC(=O)c2cc(-c3ccccc3)nn2-c2ccccc2)s1 | ? | 10µM* | -8% | 14% | -4%
COc1ccc(-c2cc(C(F)(F)F)nc(S(=O)(=O)CCCC(=O)Nc3cc(C)on3)n2)cc1OC | ? | 3.5µM* | 9% | -3% | -25%
Cc1cccc(N2CCN(C(=O)c3ccc(NC4=NC5CS(=O)(=O)CC5S4)cc3)CC2C)c1 (centres undefined) | -2% | -15% | 7% | / | 24µM*
CN(CC(=O)O)CC(=O)O | / | / | / | -1%[13.5 µM] | /
COC(=O)c1cccc(S(=O)(=O)N2CCC(C)CC2)c1 | 1% | 2% | 21% | ? | -9%
CCc1ccc(-c2cc(C)no2)cc1S(=O)(=O)NCCc1ccc(OC)c(OC)c1 | -12% | 29% | 6% | / | -6%
C=CC1=C2C=C(C3CC3)N(C3CCCC3)C=C2C(=O)C(C)(OC(=O)c2ccco2)C1=O (centres undefined) | / | / | 0% | 8%[13.5 µM] | /
CC(=O)c1c(NC(=O)c2ccccc2)[nH]c(-c2ccccc2)nc1=S | 8.9µM* | 3.2µM* | 25% | -1% | 0%
CCCCCCCCN1C(=O)[C@H](CC(=O)NCCCOCCCC)C[C@@]2(C(=O)OC)CCCCC=C12 | / | / | / | / | -3%
CCC1CCCCN1C(=O)COC(=O)c1cncc(Br)c1 (centres undefined) | / | / | / | / | -2%
S=C(NC1CCCC1)N1CCN(c2cccc(Cl)c2)CC1 | -25% | 11µM* | 20% | -14% | -6%
O=C(N=Nc1c(O)[nH]c2ccccc12)c1cccc(S(=O)(=O)Nc2ccccc2Cl)c1 | 8% | -13% | ? | -12% | 30µM*
COc1ccccc1C(=O)N/N=C(\C)c1ccc(NC(=O)Cc2ccccc2)cc1 | 7.9µM* | 18% | 21% | / | -5%
CN1CC(c2ccccc2Cl)C2(COc3ccccc3C2=O)C12C(=O)Nc1ccccc12 (centres undefined) | -3% | -11% | -5% | 1.4µM* | 0%
O=C(Nc1ccc(Cl)cc1C(=O)Nc1ccccn1)c1ccco1 | ? | 13µM* | 18% | -6% | -23%
COc1ccc(C2CC3(CC(C)(C)NC(=S)N3)Oc3cc(O)cc(C)c32)cc1 (centres undefined) | ? | ? | -1% | 0% | -6%
CCCNCC(O)Cn1c2ccccc2n2c(=O)cc(C)c(C#N)c12 (centres undefined) | -79% | 0.71µM* | 2% | ? | -10%
